The structures appear in SMILES notation. Inconclusive results are not listed. Activity calls are given as the source filed them. Calls come from the whole dose curve; as a rule, active = well fitted curve in the direction sought with a large enough effect; inconclusive = small, poorly fitted or top-dose-only effect, or another doubt; inactive = no such curve, though single readings can be large; an effect the other way counts as inactive or inconclusive.

Experiment [1] concerns the target Cytochrome P450 2C9 (Homo sapiens) (UniProt P11712). Description: qHTS Assay for Inhibitors and Substrates of Cytochrome P450 2C9 (AID 883). Note: potency is the fitted concentration of half-maximal effect; nearly all actives have a fitted effect of over 60% in size. Summed up: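 10nM CYP2C9 + 100uM Luciferin-H (=KM), 25mM KPO4; cpd 10 min 37C; NADPH regen, 60 min 37C; stop/detect with P450 Glo-Buffer 20 min; luminescence. Norm. to 57uM sulphaphenazole as full inhibition.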
Experiment [2] has as its target Cytochrome P450 2C19 (Homo sapiens) (UniProt P33261). Description: qHTS Assay for Inhibitors and Substrates of Cytochrome P450 2C19 (AID 899). Note: potency is the fitted concentration of half-maximal effect; nearly all actives have a fitted effect of over 60% in size. The gist of the method: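 Luminescent read-out of luciferin formed from Luciferin-H EGE (10uM, equal to KM). Enzyme 5nM in 50mM KPO4; compound added, 10 min at 37C, then NADPH regenerating system for 60 min at 37C. Full inhibition defined by 57uM ketoconazole.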
(In general: In qHTS, concentration-response curves come from the screen itself.)

The nature of experiment [3]: qHTS Assay for Identification of Small Molecule Antagonists for Thrombopoietin (TPO) Signaling Pathway (AID 918). Note: potency is the fitted concentration of half-maximal effect; nearly all actives have a fitted effect of over 60% in size. The conditions noted are these: TPO-dependent cell signaling reporter, antagonist mode. Summed up:
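Luminescence read-out: GPIIb-promoter luciferase in Ba/F3 cells carrying human TPO receptor. Compounds added with 26 pM TPO (EC50), 24 hrs, 37 C, 5% CO2; cells deprived of IL-3 overnight beforehand. Inhibition of signal scored.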

Experiment [4] in a line: Cytometry Cell-Based qHTS for Inhibitors of the mTORC1 Signaling Pathway in MEF cells (AID 2668). Note: potency is the fitted concentration of half-maximal effect. Summed up:
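In MEFs grown in DMEM + 10% FBS, a 24 hrs compound exposure preceded imaging of phospho-rpS6 Ser235/236 by laser-scanning cytometry.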

The nature of experiment [5]: qHTS for compounds that reverse cellular toxicity of Amyloid beta (A-beta) peptide in yeast: LOPAC Validation Assay (AID 720559). Summed up: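 Here, A-beta-toxic yeast grow with test compounds at 30 C for 48 hr before optical density at 600 nm is recorded; data are normalized against DMSO and the FeCl3-clioquinol control.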
Experiment [6] in a line: qHTS for differential inhibitors of proliferation of Plasmodium falciparum line D10 (AID 1877).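 Note: potency is the fitted concentration of half-maximal effect; parasites grown with compound for 72 h before DNA staining.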
In experiment [7] the target is Cytochrome P450 2C9 (Homo sapiens) (UniProt P11712). Nature of the experiment: qHTS for inhibitors of CYP2C9 against the NCATS DSHEA and TCM libraries (AID 1919973).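 Note: luminogenic pro-luciferin CYP2C9 substrate turned into luciferin with NADPH regeneration.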 The gist of the method: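 Substances were tested against enzyme with a pro-luciferin substrate; minus-enzyme wells served as background. After NADPH-initiated oxidation (30-45 min, RT), light was generated with P450-Glo reagent.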

The target of experiment [8] is Phospholipid hydroperoxide glutathione peroxidase GPX4 (Homo sapiens) (UniProt P36969). Description: Primary qHTS Assay for Inhibitors of Recombinant Selenoprotein Glutathione Peroxidase 4 (GPX4) (AID 1845192). Note: nearly all actives have a fitted effect of over 65% in size. The gist of the method: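 Steps: GPX4 plus compound, 30 min RT; add GR/GSH/NADPH master mix; start with cumene hydroperoxide; read 340/450 nm fluorescence at 0 and 15 min. Finals were 200 nM GPX4, 1 mM GSH, 0.5 mM CHP, 0.5 mM NADPH, 100 nM GR.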

In experiment [9] the target is ATP-dependent 6-phosphofructokinase (Trypanosoma brucei brucei) (UniProt O15648). Description: qHTS Assay to Find Inhibitors of T. brucei phosphofructokinase: hit validation (AID 492961). Summed up:
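Luminescence from ADP-Glo reports ADP generated as T. brucei PFK (1.25 nM) phosphorylates 0.5 mM fructose-6-phosphate using 0.1 mM ATP. Reactions ran 45 min at room temperature, pH 8.0.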

In another experiment the test system is AS120. Description: qHTS profiling for inhibitors of Plasmodium falciparum proliferation (AID 504749). Note: nearly all actives have a fitted effect of over 60% in size. The following applies: P. falciparum in erythrocytes, SYBR Green DNA, 72 h; series mostly up to 28.7 µM. Summed up:
(§1)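 SYBR Green fluorescence (ex 485 nm, em 535 nm) reports parasite DNA after 72 h compound exposure of infected red cells at 0.3% parasitemia, 2.5% hematocrit; signal normalized to 0.29 uM artemisinin and vehicle wells.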

For the next experiment, the system named is ATS189. The experiment is described as above. The following applies: P. falciparum in erythrocytes, SYBR Green DNA, 72 h; series mostly up to 28.7 µM. The gist of the method: as §1
The next experiment deals with CP192. Described as above. The conditions noted are these: P. falciparum in erythrocytes, SYBR Green DNA, 72 h; series mostly up to 28.7 µM. Summed up: as §1
The subject of another experiment is CP194. The experiment is described as above. The following applies: P. falciparum in erythrocytes, SYBR Green DNA, 72 h; series mostly up to 28.7 µM. Summed up: as §1
For the next experiment, the system named is CP201. Described as above. The following applies: P. falciparum in erythrocytes, SYBR Green DNA, 72 h; series mostly up to 28.7 µM. The gist of the method:
as §1

Another experiment deals with CP203. The experiment is described as above. The conditions noted are these: P. falciparum in erythrocytes, SYBR Green DNA, 72 h; series mostly up to 28.7 µM. The gist of the method:
as §1

The test system of another experiment is CP247. The experiment is described as above. The following applies: P. falciparum in erythrocytes, SYBR Green DNA, 72 h; series mostly up to 28.7 µM. The gist of the method: as §1
In the next experiment the test system is P94_40. The experiment is described as above. The following applies: P. falciparum in erythrocytes, SYBR Green DNA, 72 h; series mostly up to 28.7 µM. Summed up:
as §1

For a further experiment, the system named is PC49. The experiment is described as above. The following applies: P. falciparum in erythrocytes, SYBR Green DNA, 72 h; series mostly up to 28.7 µM. Summed up:
as §1

In another experiment the test system is TAB109. Described as above. The conditions noted are these: P. falciparum in erythrocytes, SYBR Green DNA, 72 h; series mostly up to 12.8 µM. The gist of the method: as §1
Another experiment has as its system TAB113. The description is as above. The following applies: P. falciparum in erythrocytes, SYBR Green DNA, 72 h; series mostly up to 28.7 µM. Summed up:
as §1

Sequence of Cytochrome P450 2C9 (Homo sapiens) (P11712 whole entry, looked up): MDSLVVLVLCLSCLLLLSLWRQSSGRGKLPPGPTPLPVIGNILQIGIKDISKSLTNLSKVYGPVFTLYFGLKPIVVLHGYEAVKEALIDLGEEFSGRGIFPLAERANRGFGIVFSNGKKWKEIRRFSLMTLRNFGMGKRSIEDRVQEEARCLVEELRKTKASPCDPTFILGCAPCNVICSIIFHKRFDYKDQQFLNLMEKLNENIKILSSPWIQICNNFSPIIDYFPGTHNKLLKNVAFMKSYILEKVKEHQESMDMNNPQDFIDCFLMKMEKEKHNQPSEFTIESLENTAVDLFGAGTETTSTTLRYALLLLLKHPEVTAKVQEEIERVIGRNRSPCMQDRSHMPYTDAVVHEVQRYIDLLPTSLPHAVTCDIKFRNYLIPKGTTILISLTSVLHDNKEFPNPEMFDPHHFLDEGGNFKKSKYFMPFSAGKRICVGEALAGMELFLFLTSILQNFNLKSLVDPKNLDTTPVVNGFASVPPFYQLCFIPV
Sequence of ATP-dependent 6-phosphofructokinase (Trypanosoma brucei brucei) (O15648 whole entry, looked up): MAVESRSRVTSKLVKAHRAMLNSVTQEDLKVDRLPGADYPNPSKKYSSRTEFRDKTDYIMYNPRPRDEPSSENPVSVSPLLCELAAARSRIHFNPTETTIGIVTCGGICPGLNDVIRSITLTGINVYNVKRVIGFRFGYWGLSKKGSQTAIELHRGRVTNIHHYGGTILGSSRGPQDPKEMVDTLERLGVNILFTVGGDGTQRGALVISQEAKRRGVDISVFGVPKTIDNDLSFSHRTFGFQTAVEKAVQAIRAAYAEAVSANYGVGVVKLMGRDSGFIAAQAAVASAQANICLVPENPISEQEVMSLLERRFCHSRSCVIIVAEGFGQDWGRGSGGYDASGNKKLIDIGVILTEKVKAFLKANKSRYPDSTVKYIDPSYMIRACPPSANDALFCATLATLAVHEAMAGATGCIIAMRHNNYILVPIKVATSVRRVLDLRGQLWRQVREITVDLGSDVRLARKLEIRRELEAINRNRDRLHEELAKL
Sequence of Cytochrome P450 2C19 (Homo sapiens) (P33261 whole entry, looked up): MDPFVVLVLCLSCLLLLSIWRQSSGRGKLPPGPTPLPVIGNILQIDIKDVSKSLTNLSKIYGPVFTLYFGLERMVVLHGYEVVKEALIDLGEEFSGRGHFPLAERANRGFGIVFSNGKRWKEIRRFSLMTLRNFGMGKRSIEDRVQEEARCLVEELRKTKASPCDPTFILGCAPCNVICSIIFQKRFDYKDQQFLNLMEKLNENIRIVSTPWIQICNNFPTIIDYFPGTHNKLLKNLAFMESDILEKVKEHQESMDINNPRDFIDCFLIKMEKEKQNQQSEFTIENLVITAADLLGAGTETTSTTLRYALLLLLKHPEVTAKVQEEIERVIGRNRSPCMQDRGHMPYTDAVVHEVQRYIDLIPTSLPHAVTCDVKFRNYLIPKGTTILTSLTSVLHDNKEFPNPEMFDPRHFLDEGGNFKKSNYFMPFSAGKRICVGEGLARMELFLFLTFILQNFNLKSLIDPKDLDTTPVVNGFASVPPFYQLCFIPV
Sequence of Phospholipid hydroperoxide glutathione peroxidase GPX4 (Homo sapiens) (P36969 whole entry, looked up): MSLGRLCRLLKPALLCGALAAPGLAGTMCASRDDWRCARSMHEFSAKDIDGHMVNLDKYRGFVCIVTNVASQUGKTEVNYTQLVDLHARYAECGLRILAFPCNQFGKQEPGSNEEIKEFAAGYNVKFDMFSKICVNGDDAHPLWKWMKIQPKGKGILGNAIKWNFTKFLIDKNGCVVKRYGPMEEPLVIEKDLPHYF

As for `S=C(S)N1CCCC1`, the Potency is 2 µM (active) in experiment [1], 3.98 µM (active) in experiment [2], 3.98 µM (active) in [3] and 4.65 µM (active) in [4]. The molecule was classed as inactive in experiment [5].
For the molecule `CN1C[C@H](C(=O)N[C@]2(C)O[C@@]3(O)C4CCCN4C(=O)[C@H](Cc4ccccc4)N3C2=O)C[C@@H]2c3cccc4[nH]cc(c34)C[C@H]21` (stereo not given in full), the Potency in experiment [6] is 4.47 µM (active).
Turning to `O=S(=O)(O)O`, the Potency result in experiment [7] is “inactive”.
Turning to `CN1[C@@H]2CC(O)C[C@H]1[C@@H]1O[C@@H]12` (stereo not given in full), in [8], the Potency entry is “inactive”.
For the molecule `C[C@]12CC[C@H]3[C@@H](CCC4=CC(=O)CC[C@@]43C)[C@@H]1CC[C@@H]2O`, the Potency entry (in [9]; in the experiment on AS120; with ATS189; with CP192; with CP194; with CP201) was “inactive” throughout. The Potency entry in the experiment with CP203, with CP247, with P94_40, in the experiment with PC49, in the experiment on TAB109 and with TAB113 was “inactive” in each case.

The record behind these values is PubChem BioAssay (NCATS).
